This is an account of results in PubChem BioAssay (NCI).

Test [1] is described as follows: NCI Yeast Anticancer Drug Screen. Data for the rad50 strain (AID 155).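 Further: 0% = growth of vehicle-only cultures of the same strain.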 Particulars: S. cerevisiae rad50 strain growth inhibition, hits give high values. Summed up:
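Readout: growth inhibition relative to vehicle-treated cultures. Compound exposure was carried out in a genetically defined yeast strain deficient in DNA damage repair.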

Test [2] can be described thus: NCI Yeast Anticancer Drug Screen. Data for the mec2-1 strain (AID 157). Particulars: S. cerevisiae mec2-1 strain, hits give high values. The essentials:
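Test agents were screened against the mec2-1 yeast strain, with defined DNA repair or cell cycle alteration. Growth was scored as inhibition against vehicle-only controls.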

A short description of test [3]: NCI Yeast Anticancer Drug Screen. Data for the sgs1 mgt1 strain (AID 161).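 Further: 0% = growth of cultures given vehicle only.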 Particulars: S. cerevisiae sgs1 mgt1 strain, hits give high values. The essentials: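 Inhibition of yeast growth, normalised to vehicle-treated controls, is reported for a strain bearing genetic alterations in DNA damage repair.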
Test [4] can be described thus: NCI Yeast Anticancer Drug Screen. Data for the cln2 rad14 strain (AID 165).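 Further: 0% = growth equal to vehicle treated cultures.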 The following applies: S. cerevisiae cln2 rad14 strain, hits give high values. Summed up: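 Growth of compound-exposed yeast (cln2 rad14 genotype) measured and expressed as inhibition relative to vehicle.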
The nature of test [5]: NCI Yeast Anticancer Drug Screen. Data for the bub3 strain (AID 167). Particulars: S. cerevisiae bub3 mutant strain, hits give high values. Summed up: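 Readout: yeast growth inhibition, expressed relative to vehicle-only wells. The test organism is a mutant strain from a panel with lesions in DNA repair or checkpoint genes.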
Test [6] in a line: NCI Yeast Anticancer Drug Screen. Data for the mlh1 rad18 strain (AID 175). The following applies: S. cerevisiae mlh1 rad18 strain growth inhibition, hits give high values. Summed up:
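In this whole-cell yeast screen, a strain with altered DNA damage repair is challenged with compound, and its growth is measured against matched vehicle-treated controls.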

Setting [7] is: at 5.0 µM (retest, dose inferred, filed as 0.5).
Setting [8] is: at 50.0 µM (retest, dose inferred, filed as 5.0).

Compounds without any hit were thinned out: in the full panel of roughly 79,000, 15% have a hit. Unmarked numbers belong to inactive results. Active and inactive are the calls of the source. No stated cut-off is given here; in the data, active means growth inhibition above about 70%; inactive means the rest.

Regarding `CSS(=O)(=O)c1ccc(C)cc1`, the growth inhibition in test [1] (setting [7]) was 22%; in test [1] (setting [8]), 99% (active); in test [1] (at 50.0 µM) it was 99.7% (active); in test [2] (setting [7]), 22%; in test [2] (setting [8]), 100% (active); in test [2] (at 50.0 µM), 99.7% (active). Moreover, the growth inhibition is 21% in test [3] (setting [7]); 100% (active) in test [3] (setting [8]); 99.2% (active) in test [3] (at 50.0 µM); -27% in test [4] (setting [7]); 99% (active) in test [4] (setting [8]); 99.4% (active) in test [4] (at 50.0 µM). In addition, the growth inhibition in test [5] (setting [7]) is 18%; in test [5] (setting [8]) it was 100% (active); in test [5] (at 50.0 µM), 99.5% (active); in test [6] (setting [7]), -10%; in test [6] (setting [8]), 99% (active); in test [6] (at 50.0 µM) it was 99.5% (active).
For `C=CCN1CCC(OC(=O)C(O)(/C=C\CC)C2CCCC2)CC1` (configuration not stated), the growth inhibition in test [1] (setting [7]) was 19%; in test [1] (setting [8]) it was 61%; in test [1] (at 50.0 µM), 68.8%; in test [2] (setting [7]), 13%; in test [2] (setting [8]), 40%; in test [2] (at 50.0 µM), 48.9%. The growth inhibition in test [3] (setting [7]) was 37%; in test [3] (setting [8]) it was 63%; in test [3] (at 50.0 µM), 70.2% (active); in test [4] (setting [7]), 17%; in test [4] (setting [8]), 75% (active); in test [4] (at 50.0 µM) it was 62.8%. The growth inhibition in test [5] (setting [7]) is 12%; in test [5] (setting [8]), 83% (active); in test [5] (at 50.0 µM) it was 61.6%; in test [6] (setting [7]) it was 7%; in test [6] (setting [8]), 67%; in test [6] (at 50.0 µM), 59.5%.
Consider `c1cc2c(c3c1CN(C1CCCCC1)CO3)OCN(C1CCCCC1)C2`, for which the growth inhibition is 2% in test [1] (setting [7]); 19% in test [1] (setting [8]); -11% in test [1] (at 50.0 µM); 4% in test [2] (setting [7]); 10% in test [2] (setting [8]); -29.6% in test [2] (at 50.0 µM). In addition, the growth inhibition is 6% in test [3] (setting [7]); 16% in test [3] (setting [8]); 32.1% in test [3] (at 50.0 µM); -12% in test [4] (setting [7]); 16% in test [4] (setting [8]); -27.2% in test [4] (at 50.0 µM). Also, the growth inhibition in test [5] (setting [7]) is 5%; in test [5] (setting [8]), 28%; in test [5] (at 50.0 µM) it was 65%; in test [6] (setting [7]), 6%; in test [6] (setting [8]), 10%; in test [6] (at 50.0 µM), 12.4%.
With `COc1ccccc1CN1CCCN(Cc2ccccc2OC)C1c1cc(Cl)cc(Cl)c1O`, the growth inhibition is 16% in test [1] (setting [7]); 93% (active) in test [1] (setting [8]); 69.2% in test [1] (at 50.0 µM); 11% in test [2] (setting [7]); 100% (active) in test [2] (setting [8]); 15.3% in test [2] (at 50.0 µM). Besides, the growth inhibition in test [3] (setting [7]) is 19%; in test [3] (setting [8]), 99% (active); in test [3] (at 50.0 µM) it was 97.5% (active); in test [4] (setting [7]), -2%; in test [4] (setting [8]), 97% (active); in test [4] (at 50.0 µM), 6.2%. In addition, the growth inhibition in test [5] (setting [7]) is 4%; in test [5] (setting [8]), 98% (active); in test [5] (at 50.0 µM), 9.3%; in test [6] (setting [7]), 52%; in test [6] (setting [8]) it was 99% (active); in test [6] (at 50.0 µM), 78.6% (active).
Take `O=C1/C(=C/c2ccc([N+](=O)[O-])cc2)Sc2scc(-c3cccc([N+](=O)[O-])c3)[n+]21`: the growth inhibition in test [1] (setting [7]) is 69%; in test [1] (setting [8]) it was 98% (active); in test [1] (at 50.0 µM), 83.5% (active); in test [2] (setting [7]) it was 69%; in test [2] (setting [8]) it was 98% (active); in test [2] (at 50.0 µM) it was 89.5% (active). In addition, the growth inhibition is 96% (active) in test [3] (setting [7]); 99% (active) in test [3] (setting [8]); 90.6% (active) in test [3] (at 50.0 µM); 53% in test [4] (setting [7]); 98% (active) in test [4] (setting [8]); 90.6% (active) in test [4] (at 50.0 µM). The growth inhibition in test [5] (setting [7]) is 99% (active); in test [5] (setting [8]), 99% (active); in test [5] (at 50.0 µM), 87% (active); in test [6] (setting [7]), 51%; in test [6] (setting [8]) it was 99% (active); in test [6] (at 50.0 µM), 91.1% (active).
`CC(C)OC(=O)C1C=CCc2c(O)ccc(O)c21` (configuration not stated): the growth inhibition in test [1] (setting [7]) is 8%; in test [1] (setting [8]), 25%; in test [1] (at 50.0 µM), 21.2%; in test [2] (setting [7]) it was 15%; in test [2] (setting [8]), 24%; in test [2] (at 50.0 µM), 11.8%. Moreover, the growth inhibition was 12% in test [3] (setting [7]); 44% in test [3] (setting [8]); 61% in test [3] (at 50.0 µM); 7% in test [4] (setting [7]); 22% in test [4] (setting [8]); 65.9% in test [4] (at 50.0 µM). In addition, the growth inhibition in test [5] (setting [7]) is 4%; in test [5] (setting [8]), 24%; in test [5] (at 50.0 µM), 52%; in test [6] (setting [7]), 11%; in test [6] (setting [8]), 35%; in test [6] (at 50.0 µM) it was 86.2% (active).
As to `CC1=Nc2ccccc2/C1=C\c1c(C)[nH]c2ccccc12`, the growth inhibition in test [1] (setting [7]) was 33%; in test [1] (setting [8]), 96% (active); in test [1] (at 50.0 µM), 83% (active); in test [2] (setting [7]) it was 39%; in test [2] (setting [8]) it was 98% (active); in test [2] (at 50.0 µM), 86.8% (active). The growth inhibition in test [3] (setting [7]) was 38%; in test [3] (setting [8]), 97% (active); in test [3] (at 50.0 µM), 85.2% (active); in test [4] (setting [7]) it was 10%; in test [4] (setting [8]) it was 96% (active); in test [4] (at 50.0 µM), 74.3% (active). Further, the growth inhibition is 53% in test [5] (setting [7]); 97% (active) in test [5] (setting [8]); 87.8% (active) in test [5] (at 50.0 µM); 58% in test [6] (setting [7]); 94% (active) in test [6] (setting [8]); -32.6% in test [6] (at 50.0 µM).
Turning to `OC(Cc1ccccc1)(Cc1ccccc1)c1ccccc1`, the growth inhibition in test [1] (setting [7]) is 20%; in test [1] (setting [8]), 98% (active); in test [1] (at 50.0 µM), 88.5% (active); in test [2] (setting [7]), 13%; in test [2] (setting [8]), 99% (active); in test [2] (at 50.0 µM), 78.2% (active). Also, the growth inhibition in test [3] (setting [7]) was -3%; in test [3] (setting [8]) it was 99% (active); in test [3] (at 50.0 µM), 78% (active); in test [4] (setting [7]), 3%; in test [4] (setting [8]), 98% (active); in test [4] (at 50.0 µM) it was 93.9% (active). The growth inhibition in test [5] (setting [7]) was -14%; in test [5] (setting [8]), 97% (active); in test [5] (at 50.0 µM), 88.3% (active); in test [6] (setting [7]), -6%; in test [6] (setting [8]) it was 99% (active); in test [6] (at 50.0 µM) it was 96% (active).
`Cc1cc(C2CCCCC2)n(O)c(=O)c1`: the growth inhibition in test [1] (setting [7]) was 98% (active); in test [1] (setting [8]), 99% (active); in test [1] (at 50.0 µM), 98.8% (active); in test [2] (setting [7]), 98% (active); in test [2] (setting [8]), 99% (active); in test [2] (at 50.0 µM), 99.2% (active). The growth inhibition in test [3] (setting [7]) is 98% (active); in test [3] (setting [8]), 99% (active); in test [3] (at 50.0 µM) it was 99.5% (active); in test [4] (setting [7]), 96% (active); in test [4] (setting [8]), 98% (active); in test [4] (at 50.0 µM) it was 99.3% (active). Further, the growth inhibition in test [5] (setting [7]) is 96% (active); in test [5] (setting [8]), 99% (active); in test [5] (at 50.0 µM), 98.7% (active); in test [6] (setting [7]), 98% (active); in test [6] (setting [8]), 99% (active); in test [6] (at 50.0 µM) it was 99.3% (active).
